Drawing on PubChem BioAssay (NCI), this text covers growth for 40 compounds.

About 83,000 compounds went through this panel and 20% of them were active in at least one assay; those are over-represented in the sample as a whole.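 Activity criterion: percent growth below 10, measured after cells in 96-well plates were exposed to a single compound concentration for 48 hours.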 Values without a mark were called inactive. The source made the active and inactive calls.

For the assay, the system named is OVCAR-4 ovarian. Briefly: NCI-60 one-dose screen, 48 h (100 = growth as untreated, 0 = no growth, -100 = all killed). The settings on record: 10 µM unless noted. The method, then: Growth inhibition of the OVCAR-4 human tumor cell line is measured as a screen for anti-cancer activity. Cells are grown in 96 well plates and exposed to the test compound for 48 hours. Compounds are tested at a single concentration, which is 10^-5 M for most compounds. The reported endpoint is percent growth (GI% or GIPRCNT), where numbers from 0 - 100% represent growth inhibition, and numbers from -100% - 0 represent cell death. For example, a value of 40 represents 60% growth inhibition. A value of 0 means no net growth occurred over the course of the experiment. A value of -40 indicates 40% of cells at the beginning of the experiment died by the end of the experiment. A value of -100 means all cells are dead at the end of the experiment.
NCI-60 Human Tumor Cell Lines Screen was performed using the standard one-dose NCI protocol, which is described in more detail at https://dtp.cancer.gov/discovery_development/nci-60/default.htm.
Compounds with GIPRCNT values below 10 were considered active. Activity score was based on GIPRCNT using the following formula: […]
Score is 0 for GIPRCNT values of 100 or above, 50 for GIPRCNT values of 0, and 100 for GIPRCNT values of -100.
Turning to `O=C(Nc1ccc(C2=NCCCN2)cc1)Nc1ccc(C2=NCCCN2)cc1`, the growth was 64%.
In the case of `COc1ccc2c(c1)nc(N)c1c3ccccc3cn21`, the growth is 95.6%.
As for `Cc1nn(-c2ccccc2)c(Cl)c1C(CC(=O)c1ccc(Cl)cc1)CC(=O)c1ccc(Cl)cc1`, the growth was 97.8%.
Regarding `CCOC(=O)c1c(NC(=O)C2CCCCC2C(=O)O)sc2c1CCCC2` (stereo not given), the growth is 100%.
The result for `CN(CCOc1ccc(CC2SC(=O)NC2=O)cc1)c1ccccn1` (stereo not given) reads 110%.
Turning to `COc1ccc2[nH]cc(/C=C3/C(=O)Nc4ccc(F)cc43)c2c1`, the growth is 75.6%.
With `O=c1cc(-c2cccnc2)oc2c1ccc1ccccc12`, the growth was 89.3%.
In the case of `Cc1cc(C)c2c(c1)N1OC(C2)C[C@H]1/C=C/c1ccccc1` (stereo not given in full), the growth is 81.8%.
Take `CCCCCCCC/C=C\CCCCCCCCOc1ccccc1CC(=O)NCC[N+]1(C)CCCC1`: the growth was 86.8%.
Next, `COC(=O)CC1=C(C)/C(=C/c2[nH]c(-c3ccc[nH]3)cc2OC)N=C1C`: 10.5%; `CCC(C)(C)C(=O)O[C@H]1C[C@@H](C)C=C2C=C[C@H](C)[C@H](CC[C@@H]3C[C@@H](O)CC(=O)O3)[C@H]21`: 86.6%; `COc1ccc(C2=NNC(c3cc(Cc4ccc(O)c(C5CC(c6ccc(OC)cc6)=NN5)c4)ccc3O)C2)cc1` (stereo not given): 58.3%.
The result for `O=C(CCc1nnc2sc(Cc3ccccc3Cl)nn12)c1nc2ccccc2[nH]1` reads 94%; that for `O=C(COC(=O)[C@H](C[Se][Se]C[C@H](NC(=O)c1ccc(Br)cc1F)C(=O)OCC(=O)c1ccc(F)cc1)NC(=O)c1ccc(Br)cc1F)c1ccc(F)cc1`, -95.7% (active).
For the compound `COc1cccc(/C=C2\COc3ccc(O)c(O)c3C2=O)c1OC`, the growth is 35.3%.
The result for `O=C(Nc1ccccc1Cl)c1cnc2ccc(C3CCNCC3)cn12` reads 101%.
With `CC(C)[C@]12O[C@H]1[C@@H]1O[C@]13[C@]1(O[C@H]1C[C@H]1C4=C(CC[C@@]13C)C(=O)OC4)[C@@H]2OC(=O)CN(C)C`, the growth was 21.1%.
As for `CN=C(NC)N/N=C(C)\C=N\NC(=NC)NC`, the growth is 112%.
Turning to `OC(CCC(O)(c1ccccc1)c1ccccc1)(c1ccccc1)c1ccccc1`, the growth is 99.4%.
The result for `NS(=O)(=O)c1ccc(NC2=C(Cl)C(=O)c3ccccc3C2=O)cc1` reads 94.4%.
For the compound `O=C(O)C(=O)O`, the growth was 99.8%.
Next, `CCN1C[C@@H](C)n2c(c(O)c3c(=O)n(Cc4ccc(F)c(Cl)c4)nc(C(=O)NC)c32)C1=O`: 80.2%; `Cc1cc([N+](=O)[O-])c(C)cc1C(=O)O`: 111%.
The result for `O=C(CSc1nnc(Nc2ccccc2)s1)NCCc1ccc(F)cc1` reads 102%; that for `COc1ccc(-c2cc(Cc3cccs3)c(=O)n(Cn3cncn3)n2)cc1`, 98.5%.
For `CC1CC(C)/C(=N/NC(N)=O)C(C(O)CC2CCC(=O)NC2=O)C1` (stereo not given), the growth was 57.7%.
The result for `c1ccc2c(c1)[nH]c1c2cc[n+]2cc3c(cc12)CCCC3` reads 38.9%.
Consider `COC(=O)c1ccc2c(c1)nc(-c1ccc(O)c(OC)c1)n2-c1cc(C(C)(C)C)[nH]n1`, for which the growth is 111%.
Turning to `O[C@@H]1Cc2ccc3ccccc3c2N[C@H](c2ccoc2)C1`, the growth is 99.1%.
The result for `COC1=CC(c2ccc[nH]2)=N/C1=C\c1[nH]c(C)c(C(=O)CCC(=O)Oc2ccc3c(c2)CCC2C3CC[C@]3(C)C(=O)CC[C@@H]23)c1C` (stereo not given in full) reads 67.7%; that for `O=C(OC[C@H]1O[C@H](OC(=O)c2cc(O)c(O)c(OC(=O)c3cc(O)c(O)c(O)c3)c2)[C@H](OC(=O)c2cc(O)c(O)c(OC(=O)c3cc(O)c(O)c(O)c3)c2)[C@@H](OC(=O)c2cc(O)c(O)c(OC(=O)c3cc(O)c(O)c(O)c3)c2)[C@@H]1OC(=O)c1cc(O)c(O)c(OC(=O)c2cc(O)c(O)c(O)c2)c1)c1cc(O)c(O)c(OC(=O)c2cc(O)c(O)c(O)c2)c1`, 37.8%; that for `Cc1cc2c(cc1[N+](=O)[O-])NC(CNC(C)C)CC2` (stereo not given), 95.1%.
`O=C(CCc1nnc2sc(-c3ccc(Cl)cc3Cl)nn12)c1nc2ccccc2[nH]1`: the growth was -54% (active).
Regarding `COc1cc(C2CC(=O)Nc3c2cc(Br)c2ccccc32)cc(Br)c1OC` (stereo not given), the growth is -64.2% (active).
Consider `O=C(NCCc1ccccc1)C1CCC(=O)N1Cc1ccc(Br)cc1` (stereo not given), for which the growth is 111%.
Next, `COC(=O)[C@]1(CCSC)N[C@H](c2cn(-c3ccccc3)nc2C)[C@@H]2C(=O)N(c3ccc(C)cc3)C(=O)[C@@H]21`: 112%.
For the compound `CCOC(=O)c1c2c(c(C)n1Cc1ccccc1)-c1nc(N)ncc1CC2`, the growth is 105%.
Take `O=C1OCCCCCCCCCC#Cc2ccccc21`: the growth was 91.3%.
Next, `C=Cc1nn2c(CCC(=O)c3nc4ccccc4[nH]3)nnc2s1`: 110%; `NC(=O)N/N=C/c1ccc(Br)o1`: 111%.
